Data: PubChem BioAssay (Tox21)
“And” between values parts separate entries of the source, which are not always exact repeats. Equal entries are not always repeated. Records with an inconclusive call do not appear. More than one record can exist for a structure, and the calls need not agree. The source made the active and inactive calls. Unless noted, calls come from the whole dose curve; as a rule, active = well fitted curve in the direction sought with a large enough effect in the repeat runs; inconclusive = weak or mixed curves; inactive = no such curve, though single readings can be large; an effect the other way counts as inactive or inconclusive.

Columns and labels:
[1] = qHTS RealTime-Glo MT Cell Viability Assay in HepG2 cells - 16 hour (AID 1224885); note: nearly all actives have a fitted effect of over 50% in size
Method in brief: (§1)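 Cells + NanoLuc/prosubstrate dispensed (600 cells/well) → 5 h at 37 C/5% CO2 → compounds in DMSO transferred → 40 h incubation at 37 C, luminescence read at 0, 8, 16, 24, 32, 40 h.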

[2] = qHTS RealTime-Glo MT Cell Viability Assay in HEK293 cells - 24 hour (AID 1224886); note: top concentration of the series differs between compounds; nearly all actives have a fitted effect of over 50% in size
Method in brief: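 Tox21 10K qHTS, HEK293, 600 cells/well, RealTime-Glo reagent co-dispensed with cells; 5 h preincubation, compound by pintool, 37 C, luminescence at 0–40 h.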

[3] = qHTS RealTime-Glo MT Cell Viability Assay in HEK293 cells - 8 hour (AID 1224887); note: top concentration of the series differs between compounds; nearly all actives have a fitted effect of over 50% in size
Method in brief: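 Real-time viability in HEK293: signal arises when living cells convert a prosubstrate for NanoLuc in the medium, so luminescence tracks viable cell number. Compound (23 nL, DMSO) added 5 h post-seeding; kinetic reads at 0–40 h, 37 C.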

[4] = A CellTox Green Cytotoxicity Assay to monitor cytotoxicity in HEK293 cells - 16 hour (AID 1224888); note: nearly all actives have a fitted effect of over 35% in size
Method in brief: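 Cells (HEK293, 600/well) and dye reagent are dispensed together. After 5 h at 37 C, 23 nL compound is pinned in. Plates stay at 37 C for 40 h with fluorescence read at 0h, 8h, 16h, 24h, 32h and 40h.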

[5] = A CellTox Green Cytotoxicity Assay to monitor cytotoxicity in HepG2 cells - 8 hour (AID 1224890); note: nearly all actives have a fitted effect of over 45% in size
Method in brief: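 Cells and non-lytic dye reagent are dispensed together (600 HepG2 cells/well) and incubated 5 h before DMSO compound transfer. Kinetic fluorescence is then recorded in the same wells during 40 h at 37 C.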

[6] = qHTS assay to identify small molecule antagonists of the estrogen receptor alpha (ER-alpha) signaling pathway using the BG1 cell line in the presence of 0.1 nM 17-beta-estradiol - cell viability counter screen (AID 1259241); note: nearly all actives have a fitted effect of over 40% in size
Method in brief: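 Cells were plated and left 24 hr, compounds in DMSO were pinned in, 17beta-estradiol was added to 0.1 nM final, and after 22 hr CellTiter-Fluor reagent was added for 30 min before fluorescence was read.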

[7] = qHTS assay to identify small molecule antagonists of the androgen receptor (AR) signaling pathway using the MDA cell line in the presence of 0.5 nM R1881 - cell viability counter screen (AID 1259242); note: nearly all actives have a fitted effect of over 45% in size
Method in brief: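 Steps: plate MDA-kb2 cells, rest 5 hr at 37C without CO2; pin in compounds in DMSO; add R1881 to 0.5 nM final; incubate 16 hr; add CellTiter-Fluor, 30 min; read fluorescence.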

[8] = qHTS assay to identify small molecule HDAC inhibitors (AID 1259364);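 note: wild-type HCT-116 cells with endogenous class I/II HDAC activity; top concentration of the series differs between compounds; nearly all actives have a fitted effect of over 45% in size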
Method in brief: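 Cells (HCT-116, wild type) are seeded at 1,500 per well, incubated overnight, treated with compound in DMSO for 2 hr, then developed with HDAC-Glo I/II reagent for 30 min at room temperature.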

[9] = qHTS assay to identify small molecule HDAC inhibitors - cell viability counter screen (AID 1259365); note: series mostly up to about 92 µM; nearly all actives have a fitted effect of over 50% in size
Method in brief: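 Counter screen in wild-type HCT-116 cells: compounds dissolved in DMSO are pin-transferred onto overnight-plated cells and left 2hr at 37C. ATP-based CellTiter-Glo luminescence then measures viable cells.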

[10] = qHTS assay to identify small molecule agonists of the sonic hedgehog signaling (Shh) pathway - cell viability counter screen (AID 1259366); note: nearly all actives have a fitted effect of over 50% in size; note: potency is the fitted concentration of half-maximal effect
Method in brief: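 Cells are plated at 2,000 per well and left 4hr at 37C, 5% CO2 before compound addition. After 23hr of treatment, CellTiter-Fluor reagent is added for 1hr at 37C and fluorescence is measured.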

[11] = qHTS assay to identify small molecule antagonists of the sonic hedgehog signaling (Shh) pathway - cell viability counter screen (AID 1259367); note: nearly all actives have a fitted effect of over 55% in size
Method in brief: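 Conditioned medium drove Shh signaling in 3T3 Gli1-Luc cells exposed to compounds at 37C and 5% CO2. Viability was determined from CellTiter-Fluor fluorescence, with reagent incubated 1 hr after 23 hr of treatment.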

[12] = qHTS assay to identify small molecule agonists of the sonic hedgehog signaling (Shh) pathway (AID 1259368; calls by dose curve;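 note: NIH/3T3-derived 3T3Gli1-Luc cells carrying a stable Gli1-driven firefly luciferase reporter; series mostly up to about 92 µM; nearly all actives have a fitted effect of over 15% in size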)
Method in brief: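 Cells of a mouse NIH/3T3 clone stably expressing luciferase under the Gli1 transcriptional response element are exposed to test chemicals for 24 hr at 37 C. Pathway activation is detected as a rise in luminescence.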

[13] = qHTS assay to identify small molecule antagonists of the sonic hedgehog signaling (Shh) pathway (AID 1259369; calls by dose curve; note: nearly all actives have a fitted effect of over 45% in size; note: potency is the fitted concentration of half-maximal effect)
Method in brief: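 Cells are plated and held 4hr at 37 C, compounds (DMSO) are pinned in, conditioned medium is added to stimulate the pathway, and after 24hr luciferase reagent is added for 30min before luminescence is read.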

[14] = target: Estrogen receptor beta (Homo sapiens) (UniProt Q92731); assay: qHTS assay to identify small molecule agonists of the estrogen receptor beta (ER-beta) signaling pathway (AID 1259377; active = well fitted activation curve with a large enough effect in the signal ratio in the repeat runs, not every such curve was filed as active; the % refers to the signal ratio; note: potency is the fitted concentration of half-maximal effect)
Estrogen receptor beta (Homo sapiens), sequence (Q92731 whole entry, looked up, the tested form may be a part): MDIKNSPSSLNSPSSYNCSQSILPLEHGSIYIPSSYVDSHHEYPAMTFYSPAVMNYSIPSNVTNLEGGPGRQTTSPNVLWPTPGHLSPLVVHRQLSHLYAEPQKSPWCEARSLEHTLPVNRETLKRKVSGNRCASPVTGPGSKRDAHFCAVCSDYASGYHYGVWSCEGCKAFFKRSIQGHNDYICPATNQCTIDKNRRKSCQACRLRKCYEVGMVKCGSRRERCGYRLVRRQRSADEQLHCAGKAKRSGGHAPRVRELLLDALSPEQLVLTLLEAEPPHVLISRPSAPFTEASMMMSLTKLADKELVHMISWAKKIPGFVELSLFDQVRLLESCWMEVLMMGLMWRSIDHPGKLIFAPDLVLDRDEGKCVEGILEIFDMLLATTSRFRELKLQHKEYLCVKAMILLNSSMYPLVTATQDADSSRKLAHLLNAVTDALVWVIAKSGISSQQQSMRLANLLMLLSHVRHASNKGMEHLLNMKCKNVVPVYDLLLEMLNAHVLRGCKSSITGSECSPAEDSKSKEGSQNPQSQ
Method in brief: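 Agonist mode cell assay in GripTite HEK293T cells expressing an ER-beta fusion that drives beta-lactamase from an Upstream Activator Sequence; 16 hr compound exposure at 37C, then 2 h LiveBLAzer B/G FRET substrate at room temperature, fluorescence read-out.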

[15] = target: Estrogen receptor beta (Homo sapiens) (UniProt Q92731); assay: qHTS assay to identify small molecule antagonists of the estrogen receptor beta (ER-beta) signaling pathway (AID 1259378; active = well fitted inhibition curve with a large enough effect in the signal ratio in the repeat runs, not every such curve was filed as active; the % refers to the signal ratio)
Method in brief: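 ER-beta-UAS-bla HEK293T (GripTite) cells in 2% charcoal-stripped FBS medium were preincubated 6 hr at 37C, dosed with compound, then stimulated with 1 nM E2 (final) for 16 hr; beta-lactamase reporter read by B/G FRET fluorescence after 2 hr substrate loading.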

[16] = qHTS assay to identify small molecule agonists of the androgen receptor (AR) signaling pathway in the presence of an antagonist - cell viability counter screen (AID 1259379);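 note: MDA-kb2 human breast cancer cells carrying an MMTV luciferase reporter; series mostly up to about 92 µM; nearly all actives have a fitted effect of over 25% in size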
Method in brief: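 Cytotoxicity is assessed by CellTiter-Fluor in MDA-kb2 cells carrying an MMTV-driven luciferase reporter. Cells receive 3.0uM nilutamide plus compounds at 15 concentrations and incubate 16 hr at 37C without CO2 before fluorescence reading.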

[17] = qHTS assay to identify small molecule agonists of the estrogen receptor beta (ER-beta) signaling pathway - cell viability counter screen (AID 1259380); note: nearly all actives have a fitted effect of over 30% in size; note: potency is the fitted concentration of half-maximal effect
Method in brief: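 Cytotoxicity is measured in parallel with the reporter screen: after 16 hr compound exposure at 37C and a 2 hr LiveBLAzer step, CellTiter-Glo is added to the same ER-beta-UAS-bla HEK293T wells and luminescence read after 30 min.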

[18] = qHTS RealTime-Glo MT Cell Viability Assay in HepG2 cells - 0 hour (AID 1224889); note: nearly all actives have a fitted effect of over 50% in size
Method in brief: as §1

[19] = target: Estrogen receptor (Homo sapiens) (UniProt P03372); assay: qHTS assay to identify small molecule antagonists of the estrogen receptor alpha (ER-alpha) signaling pathway using the BG1 cell line in the presence of 0.1 nM 17-beta-estradiol (AID 1259244); note: nearly all actives have a fitted effect of over 50% in size
Estrogen receptor (Homo sapiens), sequence (P03372 whole entry, looked up): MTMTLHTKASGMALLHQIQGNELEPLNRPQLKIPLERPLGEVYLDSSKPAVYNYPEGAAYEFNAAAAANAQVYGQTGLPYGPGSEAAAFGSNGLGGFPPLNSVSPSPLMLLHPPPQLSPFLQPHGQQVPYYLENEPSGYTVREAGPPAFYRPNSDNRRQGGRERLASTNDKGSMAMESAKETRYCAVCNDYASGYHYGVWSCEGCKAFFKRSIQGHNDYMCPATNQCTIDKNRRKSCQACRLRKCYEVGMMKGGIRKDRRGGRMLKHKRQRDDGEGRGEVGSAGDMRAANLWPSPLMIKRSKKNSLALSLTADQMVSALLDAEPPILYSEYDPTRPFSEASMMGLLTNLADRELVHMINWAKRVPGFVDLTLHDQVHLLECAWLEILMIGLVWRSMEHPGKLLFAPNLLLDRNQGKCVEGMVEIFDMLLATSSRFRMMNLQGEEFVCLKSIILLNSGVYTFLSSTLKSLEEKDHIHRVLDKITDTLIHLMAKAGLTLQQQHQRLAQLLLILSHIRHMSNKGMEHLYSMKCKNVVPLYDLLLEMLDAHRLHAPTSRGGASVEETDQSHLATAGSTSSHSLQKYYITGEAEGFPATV
Method in brief: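 Antagonist mode: compounds in DMSO are pinned onto VM7Luc4E2 reporter cells, 0.1 nM final 17beta-estradiol is added, and after 22 h at 37C luciferase luminescence is measured with ONE-Glo.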

[20] = qHTS assay to identify small molecule phospholipidosis (PLD) inducers (AID 1259344; active = well fitted curve in the direction sought with a large enough effect; an effect the other way counts as inactive or inconclusive)
Method in brief: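 After 4 h attachment on collagen I, HepG2 cells were dosed with compound alongside LipidTOX Red, kept 24 h at 37 C, fixed, and imaged for lamellar phospholipid pits.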

Measured: Potency

ON=C1CCCCC1
inactive and 27.3 µM (active): [13]
not listed: [18] | [19] | [20]
inactive: all other assays above

O=C(OCCOCCOC(=O)c1ccccc1)c1ccccc1
not listed: [2] | [3] | [12] | [14] | [15] | [20]
inactive: all other assays above

O=C1CCC(N2C(=O)c3ccccc3C2=O)C(=O)N1 (stereo not drawn)
not listed: [18] | [19]
inactive: all other assays above

CC1=CC(=O)NS(=O)(=O)O1
not listed: [18] | [19]
inactive: all other assays above

C#C[C@]1(O)CC[C@H]2[C@@H]3CCC4=CC(=O)CC[C@@H]4[C@H]3CC[C@@]21C
active: [13] 21.7 µM and 29.8 µM | [14] 1.37 µM and 4.22 µM | [17] 48.6 µM
not listed: [1]
inactive: all other assays above

OCC(CO)(CBr)CBr
not listed: [12] | [14] | [15] | [18] | [19] | [20]
inactive: all other assays above

O=c1[nH]c(=O)n([C@H]2CCCO2)cc1F
not listed: [14] | [18] | [19]
inactive: all other assays above

CC(C)(C)[C@@H](O)[C@@H](Cc1ccc(Cl)cc1)n1cncn1
not listed: [2] | [13] | [19] | [20]
inactive: all other assays above

CCCCCCOCCO
not listed: [18] | [20]
inactive: all other assays above

O=C(O)[C@H](O)[C@@H](O)[C@H](O)[C@H](O)CO
not listed: [4] | [12] | [14] | [15] | [19]
inactive: all other assays above

Cc1cnc(C(=O)NCCc2ccc(S(=O)(=O)NC(=O)NC3CCCCC3)cc2)cn1
not listed: [14] | [18]
inactive: all other assays above

O=c1[nH]c(=O)n([C@H]2C[C@H](O)[C@@H](CO)O2)cc1Br
not listed: [1]
inactive: all other assays above

CCCCCCCCCCCCCCCO
30.9 µM (active) and inactive: [10]
27.5 µM (active) and inactive: [13]
not listed: [12] | [15] | [18] | [19] | [20]
inactive: all other assays above

C=CCNC(N)=S
not listed: [18] | [19]
inactive: all other assays above

CCCCCCCCC/C=C/CC1CC(=O)OC1=O (stereo not drawn)
not listed: [14] | [15] | [17] | [18] | [19] | [20]
inactive: all other assays above

CSCCC=O
not listed: [19] | [20]
inactive: all other assays above
